The values below come from PubChem BioAssay.

SMILES strings stand for the structures. The source made the active and inactive calls.

A short description of assay [1]: anti-His antibody binders, primary screen, artefact control for SMM control protein annotation, biochemical, small-molecule microarray, 635 nm fluorescence (AID 1128).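 Also: score merges feature fluorescence with signal-to-noise for each printed compound spot.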 The following applies: anti-His Alexa647 antibody binding, higher = more signal.
Assay [2] concerns Human papillomavirus type 1a E7 protein (residues 1-88). Kind of assay: HPV1a E7 small-molecule binders, primary screen, biochemical, small-molecule microarray, residues 1-88, 635 nm (AID 1129). The following applies: small-molecule microarray binding, fluorescence 635 nm; higher = more signal.
The target of assay [3] is Focal adhesion kinase 1 (Homo sapiens) (UniProt Q05397). As to the kind of experiment: small-molecule microarray binders of FAK, primary screen, biochemical, 635/667 nm fluorescence, BSA, DTT (AID 1130).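 Also: composite of spot emission at 667 nm and signal to noise over triplicate slides.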 The following applies: PTK2 binding, 635 nm fluorescence, higher = more signal.
Sequence of Focal adhesion kinase 1 (Homo sapiens) (Q05397 whole entry, looked up): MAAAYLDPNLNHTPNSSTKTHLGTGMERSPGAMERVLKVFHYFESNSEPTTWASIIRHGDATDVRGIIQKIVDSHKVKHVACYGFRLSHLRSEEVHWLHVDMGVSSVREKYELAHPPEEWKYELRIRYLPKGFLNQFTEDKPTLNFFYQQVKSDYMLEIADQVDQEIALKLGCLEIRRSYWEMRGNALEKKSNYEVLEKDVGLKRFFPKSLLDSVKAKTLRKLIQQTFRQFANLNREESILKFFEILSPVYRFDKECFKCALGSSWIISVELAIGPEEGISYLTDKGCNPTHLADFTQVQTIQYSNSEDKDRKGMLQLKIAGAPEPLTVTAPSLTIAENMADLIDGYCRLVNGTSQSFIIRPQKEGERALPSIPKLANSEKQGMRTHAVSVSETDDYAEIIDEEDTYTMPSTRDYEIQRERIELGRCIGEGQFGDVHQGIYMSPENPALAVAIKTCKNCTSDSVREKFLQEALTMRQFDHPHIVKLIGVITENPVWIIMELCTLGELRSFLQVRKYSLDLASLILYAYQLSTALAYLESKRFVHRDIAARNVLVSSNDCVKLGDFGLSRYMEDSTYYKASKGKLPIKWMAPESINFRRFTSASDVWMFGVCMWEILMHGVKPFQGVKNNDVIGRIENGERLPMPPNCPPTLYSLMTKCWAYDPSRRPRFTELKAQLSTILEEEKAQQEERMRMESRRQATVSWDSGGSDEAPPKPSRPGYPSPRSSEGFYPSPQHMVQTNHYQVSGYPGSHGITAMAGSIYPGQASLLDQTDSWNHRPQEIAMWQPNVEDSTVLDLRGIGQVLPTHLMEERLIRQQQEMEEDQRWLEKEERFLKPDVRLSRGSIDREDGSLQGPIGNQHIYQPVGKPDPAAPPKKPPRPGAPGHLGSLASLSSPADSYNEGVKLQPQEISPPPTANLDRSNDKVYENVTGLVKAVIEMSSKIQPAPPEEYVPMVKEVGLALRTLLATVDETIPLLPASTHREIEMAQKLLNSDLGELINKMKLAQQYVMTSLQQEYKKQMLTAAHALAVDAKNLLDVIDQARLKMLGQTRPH
For assay [4], the system named is Fibrinogen (Alexa647-labelled). As to the kind of experiment: fibrinogen binders on compound microarrays, profiling panel, artefact control for SMM control-protein annotation, biochemical, small-molecule microarray, 635/667 nm fluorescence (AID 1131).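 Also: z-score merges 667 nm fluorescence with per-spot signal-to-noise over triplicate slides.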 The following applies: fibrinogen-A647 binding fluorescence, higher = more signal.
In assay [5] the target is Follistatin (Homo sapiens) (UniProt P19883). As to the kind of experiment: follistatin binders on small-molecule microarrays, primary screen, biochemical, small-molecule microarray, 635/667 nm fluorescence (AID 1132). The following applies: FST binding, 635 nm fluorescence, higher = more signal.
Sequence of Follistatin (Homo sapiens) (P19883 whole entry, looked up): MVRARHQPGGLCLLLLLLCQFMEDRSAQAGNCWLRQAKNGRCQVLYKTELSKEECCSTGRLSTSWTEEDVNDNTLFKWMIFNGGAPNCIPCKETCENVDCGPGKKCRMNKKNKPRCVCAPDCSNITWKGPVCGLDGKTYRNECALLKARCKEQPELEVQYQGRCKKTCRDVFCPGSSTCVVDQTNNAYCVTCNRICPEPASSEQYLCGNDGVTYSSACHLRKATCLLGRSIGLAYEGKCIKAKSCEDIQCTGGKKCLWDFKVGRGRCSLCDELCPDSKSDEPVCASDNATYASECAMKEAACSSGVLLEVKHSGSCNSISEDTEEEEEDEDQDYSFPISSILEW
Assay [6] has as its target Fibroblast growth factor 2 (Homo sapiens) (UniProt P09038). Kind of assay: FGF2 binders on small-molecule microarrays, primary screen, biochemical, small-molecule microarray, 635/667 nm fluorescence (AID 1133). The following applies: small-molecule microarray binding, FGF2, fluorescence 635/667; higher = more signal.
Assay [7] can be described thus: mitochondrial membrane potential change in A549 cells, profiling panel, cell-based, JC-1 fluorescence, basal, 24 h, 100 nL (AID 1138).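 Also: A549 lung adenocarcinoma cells under basal conditions with no added stimulus; test concentration not given here.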 The following applies: higher = more signal.
In the next assay the test system is Lefty1. As to the kind of experiment: Lefty1 binders on small-molecule microarrays, primary screen, biochemical, small-molecule microarray, 635/667 nm fluorescence (AID 1139). The following applies: small-molecule microarray binding, fluorescence 635/667; higher = more signal.
In assay [8] the test system is wheat germ agglutinin (Triticum aestivum), Alexa647-labelled. Kind of assay: wheat germ agglutinin binders on compound microarrays, profiling panel, artefact control for SMM control-protein annotation, biochemical, small-molecule microarray, 635/667 nm fluorescence (AID 1140).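 Also: score merges 667 nm feature emission with signal to noise over triplicate slides.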 The following applies: WGA-A647 binding, 635 nm fluorescence, higher = more signal.
The target in assay [9] is Luciferin 4-monooxygenase (Photinus pyralis) (UniProt P08659). Kind of assay: firefly luciferase enzyme inhibitors, primary screen, biochemical, luminescence, purified enzyme, 2006 set (AID 1141).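 Also: cell-free assay with purified firefly luciferase at 100 ng per well in PBS; test concentration not given here.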 The following applies: SteadyGlo luminescence, 30 min, higher = more signal, called active from +8 up or from −8 down.
Sequence of Luciferin 4-monooxygenase (Photinus pyralis) (P08659 whole entry, looked up): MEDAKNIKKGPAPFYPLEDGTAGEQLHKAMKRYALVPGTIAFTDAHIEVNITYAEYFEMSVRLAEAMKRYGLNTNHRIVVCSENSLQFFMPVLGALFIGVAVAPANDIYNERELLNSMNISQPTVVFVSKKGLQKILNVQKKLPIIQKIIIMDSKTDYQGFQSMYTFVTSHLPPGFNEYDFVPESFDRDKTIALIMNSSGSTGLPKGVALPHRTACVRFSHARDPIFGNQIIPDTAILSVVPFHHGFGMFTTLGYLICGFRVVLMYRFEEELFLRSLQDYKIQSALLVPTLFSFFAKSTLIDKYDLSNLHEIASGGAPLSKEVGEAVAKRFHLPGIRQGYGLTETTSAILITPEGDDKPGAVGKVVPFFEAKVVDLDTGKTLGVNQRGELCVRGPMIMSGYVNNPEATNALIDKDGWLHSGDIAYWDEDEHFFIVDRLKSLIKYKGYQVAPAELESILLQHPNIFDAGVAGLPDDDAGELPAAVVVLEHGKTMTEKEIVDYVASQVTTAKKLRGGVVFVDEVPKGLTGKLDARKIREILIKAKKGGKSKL

Sequence of Fibroblast growth factor 2 (Homo sapiens) (P09038 whole entry, looked up): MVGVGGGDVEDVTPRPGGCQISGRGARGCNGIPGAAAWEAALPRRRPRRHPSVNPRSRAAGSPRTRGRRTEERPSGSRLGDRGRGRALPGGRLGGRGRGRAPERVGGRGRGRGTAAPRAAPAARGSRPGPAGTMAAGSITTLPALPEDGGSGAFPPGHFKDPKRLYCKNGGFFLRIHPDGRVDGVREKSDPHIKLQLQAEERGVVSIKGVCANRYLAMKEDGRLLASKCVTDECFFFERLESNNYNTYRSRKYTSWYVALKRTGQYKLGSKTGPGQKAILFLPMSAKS

As for `COc1ccc(C(O)C2C=CC3C(=O)N(c4ccccc4)C(=O)C3N2Nc2ccccc2)cc1OCc1ccccc1` (stereo not given), the composite z-score in assay [1] was 0.621; in assay [2] it was 1.24; in assay [3], 0.315; in [4], 0.942; in assay [5] it was 1.22; in [6], -0.132. For the same molecule, the composite z-score was 0.788 with Lefty1 and 1.22 in assay [8]. In addition, the z-score in assay [7] was -0.0208; in [9], -0.414 (inactive).
For the molecule `CO[C@H]1O[C@H](CO)[C@@H](OC(=O)Nc2ccccc2-c2ccccc2)[C@H](OC(=O)Nc2ccc3c(c2)OCO3)[C@@H]1OC(=O)Nc1ccc2c(c1)OCO2`, the composite z-score in [1] is 0.971; in assay [2], 1.27; in [3], 0.485; in assay [4] it was 0.991; in [5], 1.24; in [6], 0.853. The composite z-score came to 1.16 in the assay on Lefty1 and 0.412 in [8]. Also, the z-score in assay [7] was 1.56; in assay [9] it was -7.93 (inactive).
For `O=C(CCCCCCC(=O)Nc1ccccc1)N/N=C/c1ccccc1`, the composite z-score is 0.602 in assay [1]; -0.581 in [2]; -0.266 in assay [3]; -0.876 in [4]; -0.083 in assay [5]; 0.323 in assay [6]. The composite z-score was -0.251 in the assay on Lefty1 and -0.552 in assay [8]. The z-score in assay [7] was -0.123; in assay [9], -0.83 (inactive).
For the molecule `CCOC(=O)C1=C[C@@H](c2ccccc2)N(S(=O)(=O)c2ccc(C)cc2)[C@H]1c1cccc(Cl)c1`, the composite z-score in [1] worked out at 2.44; in assay [2], 1.17; in assay [3], 0.283; in assay [4], 0.612; in assay [5], 0.938; in assay [6], 0.111. In addition, the composite z-score with Lefty1 was determined as 0.465; in assay [8] it was 1.31. The values for the z-score in assay [7] and in [9] were 3.78 and 1.18 (inactive), respectively.
In the case of `CC(C)(C)OC(=O)CC[C@]1(C(=O)NCCN2CCOCC2)N=C(c2ccc(OCCCO)cc2)O[C@H]1c1ccccc1N=[N+]=[N-]`, the composite z-score is 2.11 in assay [1]; 1.15 in assay [2]; 0.782 in assay [3]; 1.04 in assay [4]; 0.283 in assay [5]; -0.104 in assay [6]. Moreover, the values for the composite z-score (in the assay with Lefty1; in [8]) were -0.595 and 1.33, respectively. In addition, the z-score in [7] is 0.669; in [9] it was -10.8 (active).
On to `CN1C(=O)[C@@]2(CCS(=O)(=O)c3ccccc3)N=C(c3ccc(OCCCO)cc3)O[C@H]2c2ccccc21`, for which the composite z-score in [1] worked out at 3.54; in assay [2], 1.26; in [3], 0.582; in assay [4], 0.974; in assay [5] it was 1.29; in [6], 0.394. Besides, the composite z-score with Lefty1 worked out at 0.358; in [8], 1.01. Besides, the z-score in [7] is 1.15; in [9], -0.899 (inactive).
`COc1ccc(C#Cc2ccc3c(c2)[C@]2(C(=O)N3)[C@H](C(=O)N3CCc4cc(OC)c(OC)cc4C3)[C@H]3C(=O)O[C@H](c4ccccc4)[C@H](c4ccccc4)N3[C@@H]2c2ccc(O)cc2)cc1`: the composite z-score in [1] turned out to be 1.5; in [2], 1.2; in assay [3] it was 0.735; in assay [4] it was 0.924; in assay [5], 0.896; in assay [6] it was 0.465. Moreover, the composite z-score was 0.374 in the assay on Lefty1 and 0.0376 in assay [8]. The z-score was -1.47 in assay [7] and -0.716 (inactive) in assay [9].
On to `COc1ccccc1CN1C(=O)c2ccccc2[C@@H](C(=O)NC(C)C)[C@@H]1c1ccc(CO)cc1`, for which the composite z-score in assay [1] is 1.73; in assay [2] it was 1.15; in assay [3] it was 0.476; in assay [4], 1.01; in assay [5], 1.33; in [6], 1.32. The figures for the composite z-score (in the assay with Lefty1; in assay [8]) were 0.456 and 0.112, respectively. The figures for the z-score in assay [7] and in assay [9] were 1.43 and -0.586 (inactive), respectively.
Consider `O=C1O[C@@H](c2ccccc2)[C@@H](c2ccccc2)N2[C@@H](c3ccc(O)cc3)[C@]3(C(=O)Nc4ccc(C#CC5=CCCCC5)cc43)[C@@H](C(=O)N3CCN(c4ncccn4)CC3)[C@H]12`, for which the composite z-score in assay [1] was found to be 0.567; in assay [2], 1.19; in [3] it was 1.24; in assay [4] it was 0.811; in assay [5] it was 1.22; in assay [6], 1.1. For the same molecule, the composite z-score in the assay on Lefty1 amounted to 0.68; in [8] it was 0.262. In addition, the values for the z-score in assay [7] and in assay [9] were -0.367 and 0.745 (inactive), respectively.
As to `COC(=O)[C@@]1(Cc2ccc(OC)cc2)[C@H]2c3cc(C(=O)N(C)C)n(Cc4nc5ccccc5[nH]4)c3C[C@H]2CN1C(=O)c1ccccc1`, the composite z-score was 1.39 in assay [1]; 1.26 in assay [2]; 1.34 in assay [3]; 0.991 in assay [4]; 0.907 in assay [5]; -0.295 in assay [6]. Also, the composite z-score with Lefty1 was -0.117; in [8] it was 1.35. Also, the values for the z-score in assay [7] and in assay [9] were 1.95 and 2.41 (inactive), respectively.
Consider `C[C@H]1ON(c2ccc(C(=O)OC(C)(C)C)cc2)[C@@H](c2ccc(O)cc2)[C@@H]1C(=O)N1C(=O)OC[C@@H]1c1ccccc1`, for which the composite z-score turned out to be 0.82 in assay [1]; 1.13 in assay [2]; 0.429 in assay [3]; 0.935 in [4]; 1.22 in assay [5]; 1.4 in assay [6]. In addition, the figures for the composite z-score (with Lefty1; in assay [8]) were 0.724 and 0.38, respectively. For the same molecule, the figures for the z-score in assay [7] and in assay [9] were -0.802 and -0.587 (inactive), respectively.
Consider `CC[C@@H]1[C@H]2C3C(=O)N(CC)C(=O)C3CC(=O)[C@H]2[C@H](c2ccc(C)cc2)N1S(=O)(=O)c1ccc(C)cc1` (stereo not given in full), for which the composite z-score in [1] turned out to be 0.733; in [2], 1.1; in assay [3], 0.213; in assay [4], 0.142; in assay [5], 0.532; in assay [6], 0.087. The results for the composite z-score (with Lefty1; in assay [8]) were 0.201 and 0.676, respectively. Moreover, the values for the z-score in assay [7] and in assay [9] were 1.18 and 0.497 (inactive), respectively.
Regarding `CC(C)N1CC=CC23O[C@@H]4C=CCCOC(=O)C4[C@H]2C(=O)N(CCO)[C@@H]3C1=O` (stereo not given in full), the composite z-score in assay [1] was -0.517; in assay [2], -1; in [3] it was -0.482; in assay [4] it was -0.288; in [5] it was -0.194; in [6], -0.205. The values for the composite z-score (with Lefty1; in [8]) were 0.0404 and 0.459, respectively. Further, the z-score in assay [7] was -0.467; in [9], 0.697 (inactive).
